Values joined by “and” are separate entries in the source; they are usually repeats but may differ in a detail not shown here. Equal values may be shown once. Among all 5,500 compounds or so, about 2,000 (36%) were called active. Not shown: some 18% with an inconclusive outcome. Cut-off read from the data, not from the text of the source: active = normalized growth mostly below about 0.91 (no sharp cut-off); inconclusive = no clear call, values can overlap the other calls; inactive = mostly above about 0.92. The list shows a part of the results.
Experiment: chemical genetic growth profiling, strain panel (AID 1159580);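 note: tested at 20 µM; growth read once vehicle control cultures reached saturation at 30 °C; 1 = growth at the plate median or of vehicle wells; lower values mean less growth of the strain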
Details: S. cerevisiae deletion strains, growth OD

Measured: normalized growth

O=c1[nH]c(=O)n(C2C[C@H](O)[C@@H](CO)O2)cc1C(F)(F)F (stereo partly specified)
inactive: locus YAL013W, strain DEP1, hits give low values 0.992 | locus YAL021C, strain ccr4, hits give low values 0.999 | locus YAL026C, strain drs2, hits give low values 0.973 | locus YAL030W, strain snc1, hits give low values 0.979 | locus YBL061C, strain skt5, hits give low values 0.974 | locus YBR009C, strain hhf1, hits give low values 0.981 | locus YBR021W, strain FUR4, hits give low values 0.968 | locus YBR023C, strain chs3, hits give low values 0.983 | locus YBR171W, strain sec66, hits give low values 0.965 | locus YBR229C, strain ROT2, hits give low values 0.986 | locus YBR231C, strain swc5, hits give low values 0.976 | locus YBR279W, strain paf1, hits give low values 0.98 | locus YCL011C, strain gbp2, hits give low values 0.954 | locus YCL016C, strain dcc1, hits give low values 0.972 | locus YCL029C, strain bik1, hits give low values 0.971 | locus YCL069W, strain vba3, hits give low values 0.994 | locus YCR088W, strain abp1, hits give low values 0.973 | locus YDL005C, strain med2, hits give low values 0.964 | locus YDL035C, strain GPR1, hits give low values 0.986 | locus YDL040C, strain nat1, hits give low values 0.976 | locus YDL074C, strain BRE1, hits give low values 0.97 | locus YDL101C, strain DUN1, hits give low values 0.987 | locus YDL134C, strain PPH21, hits give low values 1 | locus YDL185W, strain tfp1, hits give low values 0.962 | locus YDL192W, strain arf1, hits give low values 0.981 | locus YDR001C, strain nth1, hits give low values 0.947 | locus YDR069C, strain doa4, hits give low values 0.95 | locus YDR101C, strain arx1, hits give low values 0.981 | locus YDR137W, strain rgp1, hits give low values 0.901 | locus YDR150W, strain NUM1, hits give low values 0.996 | locus YDR159W, strain sac3, hits give low values 0.947 | locus YDR162C, strain NBP2, hits give low values 0.984 | locus YDR195W, strain ref2 0.922 | locus YDR297W, strain sur2, hits give low values 0.969 | locus YDR318W, strain mcm21, hits give low values 0.987 | locus YDR334W, strain swr1, hits give low values 0.964 | locus YDR335W, strain msn5, hits give low values 0.96 | locus YDR388W, hits give low values 0.975 | locus YDR392W, strain spt3, hits give low values 1 | locus YDR502C, strain sam2, hits give low values 0.979 | locus YEL003W, strain gim4, hits give low values 0.979 | locus YEL037C, strain rad23, hits give low values 0.984 | locus YEL061C, strain CIN8 (second series), hits give low values 0.952 | locus YEL061C, strain CIN8, hits give low values 0.995 | locus YER015W, strain faa2, hits give low values 0.972 | locus YER016W, strain bim1, hits give low values 0.978 | locus YER110C, hits give low values 0.966 | locus YER111C, strain swi4, hits give low values 0.976 | locus YER155C, strain BEM2 (second series), hits give low values 0.957 | locus YER155C, strain BEM2, hits give low values 0.984 | locus YER167W, strain BCK2, hits give low values 0.945 | locus YFR010W, strain ubp6, hits give low values 0.953 | locus YGL078C, strain dbp3, hits give low values 0.966 | locus YGL086W, strain mad1, hits give low values 0.979 | locus YGL167C, strain pmr1, hits give low values 0.968 | locus YGL173C, strain kem1, hits give low values 0.98 | locus YGL227W, strain vid30, hits give low values 0.946 | locus YGL240W, strain doc1, hits give low values 1 | locus YGL248W, strain PDE1, hits give low values 0.978 | locus YGL253W, strain hxk2, hits give low values 0.972 | locus YGR078C, strain PAC10, hits give low values 0.997 | locus YGR135W, strain pre9, hits give low values 0.969 | locus YGR229C, strain SMI1, hits give low values 0.963 | locus YGR252W, strain gcn5, hits give low values 0.971 | locus YHR013C, strain ard1, hits give low values 0.923 | locus YHR027C, strain rpn1, hits give low values 0.958 | locus YHR030C, strain SLT2, hits give low values 0.985 and 1.02 | locus YHR079C, strain IRE1 (second series), hits give low values 0.974 | locus YHR079C, strain IRE1, hits give low values 1.03 | locus YHR094C, strain hxt1, hits give low values 0.983 | locus YHR129C, strain ARP1, hits give low values 0.987 | locus YHR142W, strain chs7, hits give low values 0.922 | locus YHR200W, strain rpn10, hits give low values 0.985 | locus YIL066C, strain RNR3, hits give low values 0.986 | locus YIL073C, strain SPO22, hits give low values 0.967 | locus YIL125W, strain kgd1, hits give low values 0.968 | locus YIR030C, strain dcg1, hits give low values 0.969 | locus YJL092W, strain hpr5, hits give low values 0.962 | locus YJL095W, strain BCK1 (second series), hits give low values 0.962 | locus YJL095W, strain BCK1, hits give low values 0.969 and 1.01 | locus YJL115W, strain asf1, hits give low values 0.928 | locus YJL129C, strain trk1, hits give low values 0.916 | locus YJL134W, strain LCB3, hits give low values 0.987 | locus YJL154C, strain vps35, hits give low values 0.975 | locus YJL164C, strain tpk1, hits give low values 0.968 | locus YJL166W, strain qcr8, hits give low values 0.953 | locus YJL168C, strain set2, hits give low values 0.987 | locus YJL187C, strain SWE1 (second series), hits give low values 0.982 | locus YJR043C, strain POL32, hits give low values 0.973 | locus YJR066W, strain TOR1, hits give low values 0.963 | locus YJR075W, strain HOC1, hits give low values 0.991

From PubChem BioAssay AID1159580 (chemical genetic matrix, 2015)
